Results published in the supplement of paper PMC6555819.

The sequences below were run on VDR:RXRa (NR concentration 270 nM, RXRa partner concentration 90 nM) (assay: PBM binding z-score (relative to random genomic background probes); higher = stronger binding; sequences stand for … in GC…GCGATTGACAGCGTAGAATGAAGG).
Experimental: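 Protein-binding microarray (Agilent 4x180K custom design, double-stranded 60-nt probes: 5' GC cap, 34-nt variable region, 24-nt constant primer region; full probe sequence given). Purified or IVT nuclear receptor:RXRα heterodimers (3:1 NR:RXRα, mostly 270:90 nM) or homodimers were incubated for 1 h in PBS with 2% milk and no ligand, then detected with Alexa488 antibodies. Fluorescence from o1-orientation probes (~5 replicates averaged) was converted to z-scores against 500 random hg19 background probes. Variable regions are seed direct-repeat (DR0–DR5) sites, all their single-nucleotide variants and half-site ablations.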

Sequence | PBM binding z-score
TCTAGCAGGGCAGAGGGTCACTCAAGAGGTACGG | 1.63
TCGAGGAGGTTAGTCGGGGCATTCAGCCAACATA | 3.8
TCTTGTAGATCAGCAGGTTAAGAAGGCTGGCCAA | 0.724
TTACCAAGGTGAAAAGTCGTTGATGCACGCCTTG | 0.0875
CCTACTGGGCCATTCAGAGGTCATTAATCATATG | 3.64
TCATATAGGTAATACAGGTGTAAGTCGGCATCTA | 1.17
TCTGCTAGGTCAACGGTGGTCAGCTAATCTGCTA | 1.95
TCAGACAGATGAAGGTAACTCAGGTACGCAGTCG | 0.608
ACTTACGGGTCAACGAGGTTATAGGACGCGTATA | 7.69
CCTAGCAGGCCAGGGTCACTCGAGCATTTCGCTT | 2.54
CCGACAGGGGCAAAGGTTACCATACTCAGTACGA | 2.6
CCGAGTAGGTTATGTGGCATTCAGGCAACGGTGA | -0.184
AGAATGAGGTTCCCAAAGATCAGGGAAACGCTTG | -0.0526
TCTCGTAGATCAGCAGGTTAAGAAAGCTGGCCAA | 0.21
TCATATAGGTAATACAGGGGAAAGTCGGCATCTA | 1.06
GCTTGTAGATCAAGGTTGAGAAAGACTAAGCTAA | -0.388
ATCTCTAGGTAAGGATAGTTCAGTGAATGCAAAT | 0.733
TCATATAGGTAAACGTGAAAGTCGAACGATATGA | 0.503
CCTTACGGGTCACCGACAGGTTATAGCATTTGGA | 4.44
CAAACTAGGTCAAGAAAGGTCAAAGTCGAATGAC | 6.44

Sequence | PBM binding z-score
GCTCGGAGGATAAGGTCAGAGCTTTGTCCGTAGA | 1.15
GCTTGTAGATCAAGGTTAAAAAAGACTAAGCTAA | 0.328
GGAACGAGGGCATCCGAGTTGATAGCATGGCGAT | 3.18
GCAGAGAGGTGAAACGCAGGTAACTCAGGGTGGC | 0.186
CCTACTGGGCCATCAGGTCATAGATATCAACGTT | 1.25
CGACCTAGGTCATCCAGGACAGTGAATACATTGA | 4.85
CAGACTGGGGCAAGGTTACCATAACGCACAGCCA | 0.28
CAAACTAGGTCAAGGTCGAAGTCGGTTTGTGCCA | 3.27
AGAATGAGGTTAATAAGATCAGGGAATTGCGGTC | 2.02
CCGACTGGGGCAACGTTACCATAACGCACAGCCA | -0.557
CGAACTTGGTCAAGGACAGTGAATCTCCGCACGC | -0.245
CAAACTAGGTCATGGTCAAAGTCGGTTTGTGCCA | 2.18
TCGTATAGGTAAATGCTAGGTGAAAGTCCGATCT | 0.443
CCTATTAGTTGACCATAAGGGCACCCGAAGCTCG | 1.09
GTACCAAGCTGAATAGGTCGTTGATGAGTAGGCG | -0.239
TCATATTGGTAAACAGGTGAAAGTCCGTAAGTTA | 1.08
GCTTGTAGATCAAGGTTACGAAAGACTAAGCTAA | 0.359
TCATATAGGTAAAAGGTGGAAGTCGGTGTGGTAA | 1.11
ATCGAAAGGTCGGGAGGTGAGTATACAGAAAGGC | 2.24
TATACAGGGTCAACGGCCAGAGTACGAATGTCGA | 4.6
